Laboratory results published in PubChem BioAssay AID1543 (National Center for Advancing Translational Sciences (NCATS), 2009).
Records with an inconclusive call do not appear. Entries that show only a call come without a potency. Active and inactive are the calls of the source. Calls follow the shape of the dose curve; as a rule, active = well fitted activation curve with a large enough effect; inconclusive = small, poorly fitted or top-dose-only effect, or effect the other way; inactive = flat fitted curve, though single readings scatter.

biological target: Pyruvate kinase PKLR (Homo sapiens) (UniProt P30613); experiment: Secondary assay for Activators of Human Reticulocyte Pyruvate Kinase; settings: purified hPK-R, LDH-coupled NADH fluorescence kinetic; series mostly up to 57.5 µM
Sequence (P30613 whole entry, looked up): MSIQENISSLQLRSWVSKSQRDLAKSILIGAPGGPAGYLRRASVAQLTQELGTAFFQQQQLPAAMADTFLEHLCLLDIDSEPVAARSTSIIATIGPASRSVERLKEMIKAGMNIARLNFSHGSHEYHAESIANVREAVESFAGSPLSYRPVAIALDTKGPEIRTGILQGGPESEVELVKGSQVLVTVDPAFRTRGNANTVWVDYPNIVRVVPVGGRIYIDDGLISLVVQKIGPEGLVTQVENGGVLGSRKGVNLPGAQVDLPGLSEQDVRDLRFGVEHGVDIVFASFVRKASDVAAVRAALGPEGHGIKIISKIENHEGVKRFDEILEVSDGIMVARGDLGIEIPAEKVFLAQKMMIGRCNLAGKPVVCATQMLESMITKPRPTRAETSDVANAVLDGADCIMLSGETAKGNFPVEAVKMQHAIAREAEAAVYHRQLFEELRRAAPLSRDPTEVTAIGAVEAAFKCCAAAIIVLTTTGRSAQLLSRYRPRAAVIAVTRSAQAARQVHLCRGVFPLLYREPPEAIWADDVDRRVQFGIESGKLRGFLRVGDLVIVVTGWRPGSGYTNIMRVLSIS
Description: Confirmatory assay NIH Chemical Genomics Center [NCGC] Wael M. Rabeh, Lyudmila Nedyalkova and Hee-Wan Park [Structural Genomics Consortium, 100 College St. Toronto, Ontario, Canada] NCGC Assay Overview: Human pyruvate kinase reticulocyte (hPK-R) enzyme was supplied as a highly purified (>95% pure) preparation from Structural Genomics Consortium in Toronto (Ontario, Canada) and a secondary assay was used to evaluate compounds. This assay couples the formation of pyruvate from hPK-R using lactate dehydrogenase (LDH) and NADH. The depletion of NADH is followed in a fluorescent-based kinetic assay that follows the formation of pyruvate to lactate, as catalyzed LDH. Pyruvate kinase substrates, PEP and ADP, were present in the assay at 0.1 mM and 4 mM respectively. In this kinetic assay initial rates were determined by following the fluorescence of NADH depletion.
NCGC Assay Protocol Summary: Three uL of substrate mix (final concentration, 50 mM Tris-Cl pH 8.0, 200 mM KCl, 15 mM MgCl2, 0.1 mM PEP, 4.0 mM ADP, and 0.2 mM NADH) was dispensed into black-solid 1536 well plates. 23 nL of compounds were delivered by a pin tool and 1 uL of enzyme mix (final concentrations, 10 nM hPK-R and 1 uM of LDH) was added. Plates were immediately placed in ViewLux (Perkin Elmer) and NADH fluorescence was determined at 30 second exposure intervals for between 3 and 6 minutes. Data were normalized to the uninhibited and EC100 activation using known activators such as fructose-bis-phosphate.

| SMILES | Potency |
| --- | --- |
| COc1ccc(S(=O)(=O)N2CCN(S(=O)(=O)c3ccc(OC)cc3)CC2)cc1 | inactive |
| O=S(=O)(c1cccc(F)c1)N1CCN(S(=O)(=O)c2ccc3c(c2)OCCO3)CC1 | inactive |
| CCCCCn1ncc2c3sc(C)cc3n(C)c2c1=O | inactive |
| COc1ccc(Cn2ncc3c4sc(C)cc4n(C)c3c2=O)cc1 | 631 nM (active) |
| C[C@H]1CN(S(=O)(=O)c2c(F)cccc2F)CCN1S(=O)(=O)c1ccc2c(c1)OCCO2 | inactive |
| O=C(c1c(F)cccc1F)N1CCN(S(=O)(=O)c2ccc3c(c2)OCCO3)CC1 | inactive |
| O=S(=O)(c1ccc2c(c1)OCCO2)N1CCN(S(=O)(=O)c2c(F)cccc2F)CC1 | inactive |
| O=S(=O)(c1ccc(Cl)cc1)N1CCN(S(=O)(=O)c2ccc3c(c2)OCCO3)CC1 | inactive |
| O=S(=O)(c1ccc2c(c1)OCO2)N1CCN(S(=O)(=O)c2c(F)cccc2F)CC1 | inactive |
| C[C@H]1CN(S(=O)(=O)c2ccc3c(c2)OCCO3)CCN1S(=O)(=O)c1c(F)cccc1F | inactive |
| CCc1cc2c(s1)c1cnn(Cc3ccccc3F)c(=O)c1n2C | 5620 nM (active) |
| O=S(=O)(c1ccc2c(c1)OCCO2)N1CCN(S(=O)(=O)c2ccc3c(c2)OCCO3)CC1 | inactive |
| Cn1c2cc(C=O)sc2c2cnn(Cc3ccccc3F)c(=O)c21 | 398 nM (active) |
| Cc1cc2c(s1)c1cnn(Cc3c(F)c(F)cc(F)c3F)c(=O)c1n2C | inactive |
| CC(=O)c1cc2c(s1)c1cnn(Cc3ccccc3F)c(=O)c1n2C | 631 nM (active) |
| C[C@@H]1CN(S(=O)(=O)c2ccc3c(c2)OCCO3)CCN1S(=O)(=O)c1c(F)cccc1F | inactive |
| Cn1c2cc(C#N)sc2c2cnn(Cc3ccccc3F)c(=O)c21 | inactive |
| O=S(=O)(c1ccc2ccccc2c1)N1CCN(S(=O)(=O)c2c(F)cccc2F)CC1 | inactive |
| Cn1c2cc(S(C)=O)sc2c2cnn(Cc3ccccc3F)c(=O)c21 (stereo unspecified) | 1120 nM (active) |
| O=S(=O)(NC1CCC(NS(=O)(=O)c2c(F)cccc2F)CC1)c1ccc2c(c1)OCCO2 (stereo unspecified) | inactive |
| O=S(=O)(c1c(F)cccc1F)N1CCN(S(=O)(=O)c2c(F)cccc2F)CC1 | inactive |
| O=C(c1ccc2c(c1)OCCO2)N1CCN(S(=O)(=O)c2c(F)cccc2F)CC1 | inactive |
| CC(C)c1cc2c(s1)c1cnn(Cc3ccccc3F)c(=O)c1n2C | 4470 nM (active) |
| O=S(=O)(c1ccc2c(c1)OCCO2)N1CCN(S(=O)(=O)c2c(F)ccc(O)c2F)CC1 | inactive |
| Cn1c2ccsc2c2cnn(Cc3ccccc3F)c(=O)c21 | 14100 nM (active) |
| CSc1cc2c(s1)c1cnn(Cc3ccccc3F)c(=O)c1n2C | 708 nM (active) |
